Many of the other results were omitted from the sample, so hits are more common in it than they were.
TR SRC2 fluor cs: Total Fluorescence Counterscreen for Inhibitors of the Interaction of Thyroid Hormone Receptor and Steroid Receptor Coregulator 2. TRb/SRC2 Texas Red total fluorescence interference. Potency, µM (doses to about 106 µM), for the others: at the top dose fluorescence change, negative = quenching. 280,000 compounds, 0.29% hits; active means well fitted curve in either direction with a large enough effect; inconclusive means small, poorly fitted or top-dose-only effect; further: on the % scale 0 is the no-effect control and ±100 the full control effect
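Flags fluorescent or light-absorbing compounds by total fluorescence, S + 2P, at 555 nm excitation and 632 nm emission. Mixture: 20 nM Texas Red SRC2 peptide, 0.6 uM human TRb LBD, 1 uM T3, 5% DMSO; compound exposure 5 h at ambient temperature.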
GoLoco inh red: qHTS Assay for Inhibitors of RGS12 GoLoco Motif Activity (Red Fluorophore); Gai1:RGS12 GoLoco peptide FP, rhodamine, 10 min; Potency, µM (doses to about 61.6 µM), for inactives: at the highest dose activity, negative = inhibition, hits mostly inhibitors; 230,000 compounds, 0.44% hits; AID 880, 2007; active means well fitted inhibition curve with a large enough effect, not every such curve was filed as active; inactive means no such curve, though single readings can be large or run the other way; further: on the % scale 0 is the no-effect control and ±100 the full control effect; nearly all actives have a fitted effect of over 30% in size
TRb SRC2 PPI: qHTS for Inhibitors of the Interaction of Thyroid Hormone Receptor and Steroid Receptor Coregulator 2; 280,000 compounds, 0.065% hits; Thyroid hormone receptor beta (Homo sapiens), P10828; Potency, µM (titrated, usually from 106 µM), without a hit: at the highest dose activity change, negative = inhibition, hits mostly inhibitors; TRbeta-SRC2 peptide binding, fluorescence polarization; receptor liganded with 1 µM T3; active means well fitted inhibition curve with a large enough effect; inconclusive means small, poorly fitted or top-dose-only effect, or effect the other way;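 further: plate controls were bound peptide for no effect and peptide without receptor for full effect; nearly all actives have a fitted effect of over 50% in size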
Target sequence (P10828 whole entry, looked up): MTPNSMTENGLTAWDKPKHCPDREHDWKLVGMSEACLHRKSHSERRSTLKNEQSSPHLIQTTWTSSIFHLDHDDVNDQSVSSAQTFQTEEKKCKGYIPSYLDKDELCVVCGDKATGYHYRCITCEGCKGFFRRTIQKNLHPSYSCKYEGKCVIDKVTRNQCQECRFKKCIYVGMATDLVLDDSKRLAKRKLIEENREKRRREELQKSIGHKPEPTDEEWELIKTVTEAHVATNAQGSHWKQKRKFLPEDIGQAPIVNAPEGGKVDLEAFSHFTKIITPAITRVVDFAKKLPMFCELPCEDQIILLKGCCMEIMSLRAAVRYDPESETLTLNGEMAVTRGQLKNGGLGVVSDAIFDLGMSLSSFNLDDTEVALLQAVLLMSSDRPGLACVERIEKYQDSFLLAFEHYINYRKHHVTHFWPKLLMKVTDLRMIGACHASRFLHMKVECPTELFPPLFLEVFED
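Fluorescence polarization of 20 nM Texas Red SRC2 peptide with 0.6 uM human TRb ligand-binding domain, in Tris buffer with 1uM T3 and 5% DMSO. Incubated 5 hr ambient; normalized to unbound and bound controls.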
ERG Ets-DNA blk: qHTS for Small Molecule Inhibitors of the ERG Ets/DNA interaction; Transcriptional regulator ERG (Homo sapiens), P11308; 370,000 compounds, 0.028% hits; fluorescence polarization, His-ERG Ets domain / labelled DNA; Potency, µM (doses to about 76.9 µM), for the others: at the top dose FP activity, negative = inhibition, actives largely listed as inhibitors; active means well fitted inhibition curve with a large enough effect in the polarisation, with a control signal flat; inconclusive means small, poorly fitted or top-dose-only effect, or effect the other way, or a change in a side signal; inactive means no such curve, though single readings can be large or run the other way; the % refers to the polarisation;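 further: polarization taken with two DNA probes labelled with fluorescein and Texas red; % of control where 0% means no effect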
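His-tagged ERG Ets domain (1 uM in the protein solution; 300mM KCl, 50mM Tris-HCl, 1mM EDTA, 1mM DTT, pH 7.5) received compound, then a probe mix of 5 nM fluorescein-DNA and 100nM Texas-615-DNA. Fluorescence polarization was read for both dyes.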
* = called active by the depositor; u = inconclusive; x = no result given; [ ] = dose if it differs, or a comment. Potency means the concentration at half of the fitted maximal effect.

SMILES | TR SRC2 fluor cs | GoLoco inh red | TRb SRC2 PPI | ERG Ets-DNA blk
CC(=O)[C@]1(O)Cc2c(O)c3c(c(O)c2[C@@H](O[C@H]2C[C@H](N)[C@H](O)[C@H](C)O2)C1)C(=O)c1c(O)cccc1C3=O | 44.7µM*[fluorescent] | 0.794µM* | 22.4µM* | x
COc1cccc(CC(=O)N2CCc3nc(-c4ccccc4)c4c(c3C2)CO[C@@H](C)C4)c1 | -2.8%[11.2 µM] | 7.9%[14.2 µM] | 0.3%[11.2 µM] | x
CCN(C(=O)CSc1nnc(-c2cc3occc3n2C)n1-c1ccccc1C)c1ccccc1 | 79.4µM*[quencher] | x | -20.6% | 4.8%
O=C(C[n+]1cccc2ccccc21)c1ccc(Br)cc1 | x | x | x | 16.0%
Cc1cc(O)ccc1N=Cc1c(C(F)(F)F)[nH][nH]c1=O | 31.6µM*[fluorescent] | 7.08µM* | 6.31µM* | 6.31µM*
C1CCC2(CCCCO2)OC1 | -0.7%[201 µM] | x | -3.9%[201 µM] | x
COc1cc(NC(=O)N2CCC(CN3CCc4ccccc4C3)CC2)cc(OC)c1 | u | x | 4.0% | -2.3%
Cc1c2cc(O)c(=O)cc-2oc2cc(O)c(O)cc12 | 9.0% | 7.94µM* | -13.1% | u
CC(=O)[C@@H](C)CCO[C@@]1(C)OCC[C@@H]1C | x | 0.0%[14.2 µM] | x | x
Nc1cc(S(=O)(=O)O)cc2ccc(S(=O)(=O)O)cc12 | x | -4.8%[14.2 µM] | x | -23.7%
Cc1cc(Nc2ccc(O)cc2)ccc1N | 26.7% | 28.2µM* | u | x
COc1ccc2[nH]c(O)c(N=O)c2c1 | -5.4% | 15.8µM* | -11.5% | -8.7%
COc1cc(OC)cc(C(=O)OCC(=O)Nc2ccc(N3CCCCC3)cc2)c1 | -1.5% | 17.8µM* | 1.8% | -1.2%
Cc1ccc(CN(Cc2ccco2)C(=O)COc2ccc(C(C)C)cc2)cc1 | 0.0006µM*[quencher] | x | u | 3.4%
COc1cccc(NC(=O)C(=O)NCC(c2cccnc2)N2CCN(c3ccccc3)CC2)c1 (centres undefined) | 100µM*[quencher] | x | -17.1% | 2.9%
Cc1cc(C)c(Nc2cc(S(=O)(=O)O)c(N)c3c2C(=O)c2ccccc2C3=O)c(C)c1 | -24.0% | 6.3% | 44.7µM* | 3.4%
C=C[C@@H]1CN2CC[C@@H]1C[C@H]2[C@H](O)c1ccnc2ccc(OC)cc12 | x | 4.1% | -3.8% | x
COn1cnnc1-c1ccccc1 | -3.6% | 8.91µM* | -2.2% | -3.3%
COc1ccc(C(=O)Nc2ccc(N3CCOCC3)c(C(F)(F)F)c2)cc1OC | 11.2µM*[quencher] | x | -5.7% | 5.7%
CCC(=O)NC(=S)Nc1ccc(-c2nc3ccccc3s2)cc1 | 0.4% | 2.0% | 9.2% | -2.9%
c1coc(-c2nc(-c3ccco3)c(-c3ccco3)nc2-c2ccco2)c1 | 12.6µM*[quencher] | 23.7% | 19.6% | -3.1%
COc1ccc(C(=O)NCC(c2cccnc2)N2CCc3ccccc32)cc1OC (centres undefined) | 1.6% | x | -6.2% | 5.9%
Cc1nc(N=Nc2cc(S(=O)(=O)O)c3cc([N+](=O)[O-])cc(S(=O)(=O)O)c3c2)c(COP(=O)(O)O)c(C=O)c1O | 28.2µM*[quencher] | 6.7% | 10.9% | x
Cc1nn(CC(=O)N2CCN(c3ccccc3)CC2)c(=O)c2cc3sccc3n12 | 5.9% | x | 1.3% | 1.8%
COc1ccc(OC)c(-c2nnc3n2N=C(c2c(OC)cccc2OC)CS3)c1 | -2.6% | x | 1.1% | x
SMILES | TR SRC2 fluor cs | GoLoco inh red | TRb SRC2 PPI | ERG Ets-DNA blk
CCCCCCC(O)CCCCCCCCCCC(=O)OC (centres undefined) | 2.3%[201 µM] | x | -0.5%[201 µM] | x
CCCc1cc(=O)oc2cc(C)c3c(C)coc3c12 | -3.4% | 5.2% | 1.0% | x
CCC(=O)Nc1cc(-c2nc3ccccc3s2)c(Cl)cc1Cl | 35.5µM*[quencher] | x | -11.0% | -6.5%
Cc1ccc(C(=O)c2ccccc2)cc1 | 3.0%[201 µM] | x | 5.3%[201 µM] | x
CCN(CC)c1ccc(NC(=O)C(NS(=O)(=O)c2cccs2)C(C)C)c(C)c1 (centres undefined) | 4.47µM*[quencher] | x | -18.2%[53 µM] | 6.8%
CCc1nnc(/N=C/c2c(O)n(-c3ccc(Cl)cn3)c(=O)c3ccccc23)s1 | -1.6% | 4.8% | -5.4% | -6.3%

Bioassay records: PubChem, National Center for Advancing Translational Sciences (NCATS)
